# A number with no mark means an inactive call.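 The calls were made as follows: active = growth AUC significantly below the DMSO wells by Dunnett test; inactive = the rest.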
# Test system: Community 10
# Assay: relative growth (AUC of 72 h growth curve relative to DMSO control, dAUC) (ratio); higher = more growth (less inhibition), active = hit call of the paper
# Conditions: 20 µM
# Description: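 Environmental bacterial isolates (Iceland stream sediment and Silwood Park soil) and whole stream-sediment communities were grown in LB from a 1:100 dilution with each pesticide at 20 µM (1% DMSO). A600 was read hourly for 72 h and the area under a spline-fitted growth curve (AUC) was computed. dAUC is the mean AUC of 3 biological replicates divided by the mean AUC of the DMSO controls. Significance was tested by Dunnett's test against the DMSO control.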
row,SMILES,relative growth
1,CC(COc1ccc(Oc2ccccc2)cc1)Oc1ccccn1 (stereo not given),1.01
2,CCCN(CCC)C(=O)SCc1ccccc1,0.888
3,Cc1nc(N(C)C)nc(OC(=O)N(C)C)c1C,0.979
4,Cc1cc(C(C#N)c2ccc(Cl)cc2)c(Cl)cc1NC(=O)c1cc(I)cc(I)c1O (stereo not given),0.677
5,CC(C)N(C(=O)COc1nnc(C(F)(F)F)s1)c1ccc(F)cc1,0.763
6,CCC(=O)Nc1ccc(Cl)c(Cl)c1,0.919
7,CC(C)OC(=O)Nc1cccc(Cl)c1,1.17
8,CCNC(=O)NC(=O)/C(C#N)=N/OC,1.03
9,CCCCc1c(C)nc(NCC)nc1OS(=O)(=O)N(C)C,0.816
10,N#Cc1c(Cl)c(Cl)c(Cl)c(C#N)c1Cl,0.896
11,O=C1C=C(N(Cc2ccc(Cl)nc2)CC(F)F)CO1,0.814
12,O=C(O)CNCP(=O)(O)O,0.952
13,ClC1C(Cl)C(Cl)C(Cl)C(Cl)C1Cl (stereo not given),0.844
14,Fc1ccc(Oc2ccnc3cc(Cl)cc(Cl)c23)cc1,0.887
15,CCOCN(C(=O)CCl)c1c(C)cccc1CC,0.858
16,CC(C1CC1)C(O)(Cn1cncn1)c1ccc(Cl)cc1 (stereo not given),1.02
17,Oc1ccc(Cl)cc1Cc1cc(Cl)ccc1O,0.642
18,N#Cc1cc(Br)c(O)c(Br)c1,0.931
19,CN(C)C(CSS(=O)(=O)O)CSS(=O)(=O)O,0.835
20,Cc1cc(C)nc(Nc2ccccc2)n1,1.07

row,SMILES,relative growth
1,CO/C=C(/C(=O)OC)c1ccccc1COc1cccc(C(F)(F)F)n1,0.887
2,CNC(=O)c1cc(C#N)cc(C)c1NC(=O)c1cc(Br)nn1-c1ncccc1Cl,0.859
3,Oc1ccccc1-c1ccccc1,0.954
4,Cc1nnc(-c2ccccc2)c(=O)n1N,0.899
5,CC1(C)[C@H](C(=O)O[C@H](C#N)c2cccc(Oc3ccccc3)c2)[C@@H]1C=C(Br)Br,0.964
6,C[N+]1(C)CCCCC1,1.01
7,N#Cc1c[nH]cc1-c1cccc2c1OC(F)(F)O2,0.855
8,CC1(C)C(C=C(Cl)Cl)C1C(=O)OCc1cccc(Oc2ccccc2)c1 (stereo not given),0.824
9,CC(C)CC(C)c1sccc1NC(=O)c1cn(C)nc1C(F)(F)F (stereo not given),0.715
10,C#CCN1C(=O)COc2cc(F)c(N3C(=O)C4=C(CCCC4)C3=O)cc21,0.871
11,CC(C)N1C(=O)N(c2ccccc2)CS/C1=N\C(C)(C)C,0.858
12,COP(=S)(OC)Oc1nc(Cl)c(Cl)cc1Cl,0.856
13,COc1cc(OC)nc(NC(=O)NS(=O)(=O)c2ncccc2C(=O)N(C)C)n1,1.11
14,CNC(=O)CSP(=S)(OC)OC,0.887
15,CNC(=O)Oc1cccc2ccccc12,0.847
16,CC1=NNC(=O)N(/N=C/c2cccnc2)C1,0.983
17,COP(=S)(OC)Oc1ccc(SC)c(C)c1,0.993
18,CC1(C)C(C=C(Cl)Cl)C1C(=O)OC(C#N)c1ccc(F)c(Oc2ccccc2)c1 (stereo not given),0.911
19,N#Cc1sc2c(=O)c3ccccc3c(=O)c=2sc1C#N,1.16
20,Clc1ccc(C(c2ccc(Cl)cc2)C(Cl)(Cl)Cl)cc1,0.832

# Source: the supplement of paper PMC12067926
